From PubChem BioAssay
SMN2 splice enh: qHTS Assay for Enhancers of SMN2 Splice Variant Expression; hit rate 2.8% among 210,000; Potency, µM (series often up to 46.1 µM), inactives show at the top dose activity change, positive = activation, actives largely listed as activators; AID 1458, 2008; HEK293 SMN2-luciferase splicing reporter, luminescence, 30-36 h; also: % of control where 0% means no effect; nearly all actives have a fitted effect of over 55% in size
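HEK293 cells carry an SMN2 minigene-luciferase reporter in which exon 7 inclusion puts luciferase in frame. Cells were seeded at 2000 cells/well, attached for 10-12 hours, then exposed to compounds for 30-36 hours at 37C before ONE-Glo luminescence.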
ELG1 genotoxic: qHTS screen for small molecules that induce genotoxicity in human embryonic kidney (HEK293T) cells expressing luciferase-tagged ELG1; HEK293T ELG1-luciferase reporter, luminescence, 16 h; Potency, µM (doses to about 46 µM), inactives show top-dose activity change, positive = activation, hits mostly activators; hit rate 1.3% among 330,000; AID 504466, 2011; also: % of control where 0% means no effect; nearly all actives have a fitted effect of over 60% in size
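Genotoxicity was scored as increased ELG1-luciferase reporter signal, measured by ONE-Glo luminescence (30 min, room temperature). Compound or vehicle exposure of the HEK293T reporter cells lasted 16 hr at 37°C.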
FLuc modulator: qHTS profiling assay for firefly luciferase inhibitor/activator using purifed enzyme and Km concentrations of substrates (counterscreen for miR-21 project); purified FLuc, Km substrates, luminescence inhibition; Potency, µM (top dose mostly 57.5 µM), for the others: at the top dose activity change, negative = inhibition, hits mostly inhibitors; Luciferin 4-monooxygenase (Photinus pyralis), P08659; hit rate 6.9% among 360,000;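 also: plate controls were vehicle for no effect and reference inhibitor for full effect; nearly all actives have a fitted effect of over 55% in size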
Target sequence (P08659 whole entry, looked up): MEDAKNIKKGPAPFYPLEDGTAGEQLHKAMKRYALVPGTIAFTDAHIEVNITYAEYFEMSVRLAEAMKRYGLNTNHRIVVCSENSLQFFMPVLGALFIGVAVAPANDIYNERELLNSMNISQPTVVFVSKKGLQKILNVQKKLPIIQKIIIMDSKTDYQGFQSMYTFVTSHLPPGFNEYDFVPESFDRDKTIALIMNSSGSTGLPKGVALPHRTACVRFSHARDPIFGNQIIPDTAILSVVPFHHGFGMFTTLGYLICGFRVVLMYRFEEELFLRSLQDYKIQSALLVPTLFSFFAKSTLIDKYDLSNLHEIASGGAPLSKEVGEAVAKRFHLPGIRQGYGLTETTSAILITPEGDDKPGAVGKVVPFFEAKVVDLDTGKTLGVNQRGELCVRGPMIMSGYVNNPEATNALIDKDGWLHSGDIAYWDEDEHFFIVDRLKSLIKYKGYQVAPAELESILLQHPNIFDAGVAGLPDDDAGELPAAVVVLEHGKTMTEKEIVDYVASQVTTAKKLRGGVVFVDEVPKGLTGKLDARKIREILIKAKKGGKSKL
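Purified P. pyralis luciferase, 10 nM final, with Km-level 10 uM D-luciferin and 10 uM ATP in 50 mM Tris acetate pH 7.5, 10 mM Mg acetate, 0.01% Tween-20, 0.05% BSA; 6-point qHTS titration about 60 µM downward; luminescence read.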
NPC1 promoter act: qHTS Assay for NPC1 Promoter Activators | Potency, µM (series often up to 9.22 µM), without a hit: at the highest dose activation, most hits filed as activators | hit rate 2.4% among 320,000 | Huh7 NPC1 promoter luciferase reporter, 24 h; also: % of control where 0% means no effect; nearly all actives have a fitted effect of over 60% in size
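Luminescence from an NPC1 promoter-driven luciferase reporter in stably transfected Huh7 cells was measured after 24 h compound treatment at 37 °C, followed by 10 min ambient incubation with luciferase detection reagent.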
p53 reactivator: qHTS assay for re-activators of p53 using a Luc reporter | hit rate 0.063% among 320,000 | H1299 p53-A138V BP100-luciferase reporter, luminescence, 24 h | Potency, µM (doses to about 92.2 µM), inactives show at the highest dose activity change, positive = activation, actives largely listed as activators; also: % of control where 0% means no effect; nearly all actives have a fitted effect of over 45% in size
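H1299 (p53-null), stable ts p53-A138V + BP100-Luc; 1000 cells/well, Opti-MEM/10% FBS; cpd 4 pt, 1:5; 24 h, 37 deg C, 5% CO2; detection reagent 10 min RT; luminescence.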
Rab9 prom act: qHTS Assay for Rab9 Promoter Activators. Huh7 Rab9 promoter-luciferase reporter, luminescence, 24 h. Potency, µM (doses to about 9.22 µM), for inactives: at the highest dose activation, negative = inhibition, hits mostly activators. AID 485297, 2010. hit rate 2.8% among 320,000; also: % of control where 0% means no effect; nearly all actives have a fitted effect of over 60% in size
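Using Huh7 cells stably transfected with Rab9 promoter–luciferase, compounds were incubated 24 h at 37 °C, 5% CO2; luciferase luminescence was read 10 min after reagent addition.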
Starred values were filed as active, the others as inactive; ? = inconclusive; · = no result given; [ ] = dose if it differs, or a comment. An excerpt weighted towards active compounds, which were near 7.4% of everything screened. Calls follow the shape of the dose curve; as a rule, active = well fitted curve in the direction sought with a large enough effect; inconclusive = small, poorly fitted or top-dose-only effect, or another doubt; inactive = no such curve, though single readings can be large; an effect the other way counts as inactive or inconclusive. Potency is read from the fitted curve at half-maximal effect.

SMILES	SMN2 splice enh	ELG1 genotoxic	FLuc modulator	NPC1 promoter act	p53 reactivator	Rab9 prom act
c1csc(CSc2nc3ccccc3s2)c1	?	14.6µM*	4.78µM*	?	?	3.55µM*
Cc1ccc(SCCSc2nc(C)cc(=O)[nH]2)cc1	·	23.1µM*	5.36µM*	?	·	?
O=C(NCCO)c1ccc2c3n(nc2c1)-c1ccccc1CO3	·	?	2.13µM*	0.501µM*	?	2.82µM*
CCc1ccc(NC(=O)Cn2c(=O)n(-c3ccc(OC)cc3)c(=O)c3ccc(C(=O)NCc4ccc(C)cc4)cc32)cc1	8.0%	·	2.2%	·	·	·
CN(C)CCCN=C(N)N	1.2%[9.22 µM]	·	·	·	·	·
CCc1onc(C)c1C(=O)Nc1ccc2c(c1)OCO2	·	1.4%	1.6%	-1.0%	-1.9%	-6.4%
O=C(CCNC(=O)c1ccc(Br)cc1)Nc1cccc(S(=O)(=O)N2CCCC2)c1	·	-8.2%	-2.0%	0.4%	-6.0%	-0.7%
CN(c1ccccc1)S(=O)(=O)c1nnc(NC(=O)COc2ccccc2F)s1	·	-3.7%	-1.3%	-5.9%	-4.1%	-1.6%
CC(=O)OC1CC2C(C)(C)CCC(=O)[C@@]2(C)C2CC[C@@]3(C)C(c4ccoc4)OC(=O)C4OC43[C@]12C (stereo not given in full)	5.0%	·	·	·	·	·
CCCCNC(=O)c1ccc2c(c1)S(=O)(=O)c1ccccc1C2=O	·	11.0%	15.1µM*	-4.3%	4.3%	-5.4%
Cc1cc(C)cc(OCC(=O)Nc2ccncc2)c1	·	-5.4%	-2.4%	0.2%	·	1.4%
O=S(=O)(c1cccc(Cl)c1)n1c(/C=C/c2ccccc2Cl)nc2ccccc21	·	·	0.0953µM*	·	·	·
CC1(C)CC(=O)c2sc(NC(=O)c3cccs3)nc2C1	2.24µM*	?	0.757µM*	?	?	0.501µM*
Cc1nn(-c2ccccc2)c(C)c1/C=N/NC(=O)c1cc(-c2cccc3ccccc23)n[nH]1	3.8%	-8.4%	10.7µM*	-1.7%	14.1%	-1.1%
CC(C)Cc1nn2cc(-c3cccc(Br)c3)nc2s1	-1.5%	·	0.426µM*	·	·	·
O=C(Nc1ccsc1C(=O)O)c1ccc(Cl)cc1	·	23.1µM*	8.49µM*	2.82µM*	?	3.98µM*
O=C(Nc1ccccc1F)c1ccc(CSc2ccccc2)o1	19.2%	?	16.9µM*	14.8%	?	17.0%
Oc1[nH]c2ccccc2c1N=Nc1c(F)c(F)c(Cl)c(F)c1F	·	3.8%	-3.1%	24.4%	19.9%	?
O=C(N/N=C/c1cc(Br)cc(Br)c1O)c1cccc(S(=O)(=O)N2CCOCC2)c1	·	8.6%	2.0%	-8.5%	14.9%	-6.3%
CC(Oc1cccc([N+](=O)[O-])c1)C(=O)NCCC1=CCCCC1 (stereo not given)	·	0.3%	4.0%	-0.6%	-3.5%	0.0%
CCc1ccc(NC(=O)C(=O)c2cn(CC(=O)N3CCCCC3)c3ccccc23)cc1	3.0%	-1.8%	9.53µM*	0.2%	5.4%	-2.4%
CCN1CCN(Cc2ccc(NC(=O)c3cc(NC(=O)c4cc(-c5ccc(OC)cc5)n[nH]4)cc(OC)c3)cc2C(F)(F)F)CC1	·	7.9%	13.5µM*	-1.6%	-9.7%	-1.7%
Cc1c(S(=O)(=O)N2CCCCC2)c(=O)n(C)c(=O)n1C	·	0.8%	-1.2%	-0.4%	-1.1%	-1.2%
Fc1ccc(F)c(C2=NNC(=Nc3ccccc3F)SC2)c1	-21.8%	?	12µM*	?	?	29.6%
Cc1cc(C(=O)Nc2nc3ccc(S(C)(=O)=O)cc3s2)c(C)o1	5.62µM*	8.2µM*	0.849µM*	?	18.0%	3.16µM*
SMILES	SMN2 splice enh	ELG1 genotoxic	FLuc modulator	NPC1 promoter act	p53 reactivator	Rab9 prom act
Cc1ccc(SCc2cn3ccccc3n2)cc1	·	5.17µM*	5.36µM*	1.26µM*	18.9%	1.58µM*
O=C(O)c1ccc(/C=N/Nc2ncc(C(F)(F)F)cc2Cl)cc1	·	6.0%	?	16.9%	2.1%	19.0%
Cc1ccc(NC(=O)c2cnn(-c3ccccc3)c2C)cc1	·	1.46µM*	1.07µM*	0.316µM*	·	0.398µM*
Cc1c(Cl)cccc1Nc1ccccc1C(=O)O	-2.4%	-2.2%	16.9µM*	-4.6%	15.9%	-1.5%
CCc1ccc(NC(=O)N(Cc2c[nH]c3ccccc23)C2CCCCCC2)cc1	5.01µM*	·	-7.1%	·	·	·
CCOC(=O)c1cccc(-n2nnc3c(sc4nc(C)c(Br)c(C)c43)c2=O)c1	4.9%	·	-1.3%	·	·	·
CC(Nc1c[nH]c(=O)[nH]c1=O)c1ccccc1 (stereo not given)	·	0.6%	-0.3%	1.5%	7.8%	7.6%
CCOc1ccc(-c2cn(-c3ccc(OC)cc3)c(SCC(=O)Nc3ccccc3Cl)n2)cc1	·	·	2.0%	·	·	·
O=C(Nc1ccc(Br)cc1)c1cccn1-c1ncc(C(F)(F)F)cc1Cl	3.4%	-1.4%	-0.2%	6.1%	-0.8%	1.8%
CCCCN(C)CCNC(=O)CCn1nc(-c2ccc(C)cc2)ccc1=O	·	-3.5%	-1.7%	0.6%	-0.3%	1.5%
CN(C(=O)c1cccc(NC(=O)Cc2cccc([N+](=O)[O-])c2)c1)C1CC1	·	0.2%	·	·	-3.1%	·
COc1cc(OC)cc(C(=O)Nc2ccc3c(c2)OCCO3)c1	10µM*	?	3.01µM*	3.98µM*	11.4%	3.16µM*
CC(C)N1CN=C(Nc2nc3ccccc3o2)NC1	?	-9.2%	?	17.4%	27.3%	?
CCCN(CC(=O)Nc1ccccc1C)C(=O)c1ccc(S(=O)(=O)N2CCC(C)CC2)cc1	·	-0.3%	3.3%	-2.6%	-0.5%	-5.5%
Cn1c(-c2ccccc2)cnc1SCc1nc2ccccc2c(=O)[nH]1	2.51µM*	2.06µM*	6.01µM*	2.82µM*	10.1%	1.41µM*
O=C(Oc1ccc(F)cc1)c1ccc2c(=O)n3c(nc2c1)CCC3	·	0.1%	12µM*	0.6%	3.9%	-2.2%
O=C(c1cccc(S(=O)(=O)N2CCCc3ccccc32)c1)N1CCN(c2ccccc2)CC1	·	-7.0%	·	·	-3.2%	·
CCN(c1ccccc1)S(=O)(=O)c1ccc(NC(=O)c2nc(SC(C)C)ncc2Cl)cc1	-13.1%	·	0.3%	·	·	·
COc1ccc(S(=O)(=O)n2nc(-c3ccco3)nc2NCc2ccc(OC)c(OC)c2)cc1	·	·	-6.9%	·	·	·
COc1ccc(C(=O)COC(=O)c2ccc3c(c2)OCCO3)c(OC)c1	·	13.9%	12µM*	-2.1%	6.5%	23.1%
CCOc1ccc(C2c3c(oc4ccc(C)cc4c3=O)C(=O)N2Cc2ccc3c(c2)OCO3)cc1OC (stereo not given)	2.0%	·	1.7%	·	·	·
COc1cc2c(cc1O)C(Cc1ccc(O)cc1)[N+](C)(C)CC2 (stereo not given)	-1.0%	·	·	·	·	·
